Source: PubChem BioAssay AID1626 (SRMLSC, 2009)
In all, about 220,000 compounds went through this assay and about 2,000 (0.91%) were called active. Inconclusive results (about 2%) are left out. Rule as the data show it: inconclusive = inhibition above about 80% without an active follow-up result; inactive = below that; test concentration not stated here. Not all results are given here. Measured potencies and affinities stand elsewhere.

assay: M. tuberculosis H37Rv growth inhibitors, H37Rv strain (AID 1626); details: stronger effect = higher value, concentration not given here;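 also: bacteria incubated seven days before Alamar blue readout; 0% = bacteria only wells and 100% = bacteria with antibiotic wells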

SMILES | inhibition
COc1ccc(C2C(C(=O)O)c3ccccc3C(=O)N2Cc2ccco2)cc1 (stereo unspecified) | -9.26% (inactive)
COC(=O)c1ccc(NC(=O)NS(=O)(=O)c2ccc(C)cc2)cc1 | 55.9% (inactive)
COC(=O)c1ccc(NC(=O)CCOc2ccccc2)cc1 | 23.7% (inactive)
CCOC(=O)c1ccc(NC(=O)Nc2ccc(S(N)(=O)=O)cc2)cc1 | -7.07% (inactive)
CCOC(=O)Nc1cccc(Nc2ccccc2)c1 | 3.05% (inactive)
O=C(CCOc1ccccc1)Nc1ccccc1 | 7.71% (inactive)
CC(=O)Nc1ccc(NC(=O)Oc2ccccc2)cc1 | -9.97% (inactive)
CCOC(=O)Nc1ccc(Oc2ccccc2)cc1 | 8.39% (inactive)
CC(=O)c1ccc(NC(=O)Oc2ccccc2)cc1 | -7.64% (inactive)
CC(C)c1ccccc1NC(=O)COc1ccc2c(=O)c(Oc3ccc4ccccc4c3)coc2c1 | 5.82% (inactive)
COC(=O)c1cc(NS(=O)(=O)c2cccc(Cl)c2)ccc1N1CCOCC1 | 3.2% (inactive)
O=C(CN(CC1CCCO1)C(=O)CCC(=O)Nc1nccs1)NCc1ccccc1 (stereo unspecified) | -3.47% (inactive)
COc1ccccc1N(C)S(=O)(=O)c1ccc(C(=O)OCC(=O)N2CCCCCC2)cc1 | 9.09% (inactive)
CC1=NN(C(C#N)c2cccc([N+](=O)[O-])c2)C(C)(C)C1 (stereo unspecified) | -1.89% (inactive)
CCOC(=O)c1ccc(NC(=O)CN(C)S(=O)(=O)c2ccc(OC)cc2)cc1 | -10.7% (inactive)
Cc1ccc(NC(=O)CCSCCc2ccccn2)cc1 | 71.6% (inactive)
COc1ccc(NC(=O)CCOc2ccccc2)cc1 | 70.1% (inactive)
CC(=O)Nc1ccc(NC(=O)CCSCCc2ccccn2)cc1 | -0.22% (inactive)
Cc1ccc(OCCC(=O)Nc2ccc(F)c(F)c2)cc1 | -1.46% (inactive)
Cc1ccc(OCCCC(=O)Nc2ccc(Br)cc2)cc1 | -4.3% (inactive)
O=C(CN1CC(=O)Nc2ccccc21)Nc1ccc(F)c(F)c1 | 0.62% (inactive)
COc1ccc(CCNC(=O)CSc2cccc3cccnc23)cc1OC | 3.55% (inactive)

SMILES | inhibition
CCC(C)NC(=O)c1ccccc1SC (stereo unspecified) | 9.14% (inactive)
CCN(Cc1cc(=O)[nH]c2ccccc12)C(=O)c1ccc(C)cc1 | -2.96% (inactive)
COc1ccc(C(=O)NC(=S)Nc2ccc(CN3CCCCC3)cc2)cc1Cl | 7.56% (inactive)
COC(=O)c1c(C)oc2ccc(OC(=O)N3CCOCC3)cc12 | -6.17% (inactive)
Cc1oc2ccc(OS(C)(=O)=O)cc2c1C(=O)OC(C)C | -0.97% (inactive)
CCOC(=O)c1c(C)oc2ccc(OS(C)(=O)=O)cc12 | 0.04% (inactive)
CCOC(=O)c1c(C)oc2ccc(OCC(N)=O)cc12 | 8.61% (inactive)
Cc1oc2ccc(OC(=O)N(C)C)cc2c1C(=O)OC(C)C | -7.47% (inactive)
COC(=O)c1c(C)oc2ccc(NS(=O)(=O)c3cccs3)cc12 | 2.07% (inactive)
COC(=O)c1ccc(CSc2nc3c(cnn3-c3ccc(C)cc3)c(=O)[nH]2)o1 | -0.23% (inactive)
CC1(C)C(=O)Nc2ccccc2N1C(=O)COc1ncnc2ccccc12 | 4.16% (inactive)
O=C(C[n+]1ccc(/C=N/O)cc1)NCc1ccccc1 | -12.5% (inactive)
COc1cc(CCNc2ccc3nnc(-c4ccccc4)n3n2)cc(OC)c1OC | 10.3% (inactive)
O/N=C1\CCCCc2ccccc21 | -4.26% (inactive)
CC12CCC(C(=O)N3CCN(C(c4ccccc4)c4ccccc4)CC3)(OC1=O)C2(C)C (stereo unspecified) | 1.93% (inactive)
CC(Nc1nc(-c2ccc(F)cc2)cs1)c1nc2cc(Cl)c(N3CCCCC3)cc2n1CCCO (stereo unspecified) | 78% (inactive)
CC(Nc1nc(-c2ccc(F)cc2)cs1)c1nc2cc(Cl)c(N3CCCCC3)cc2n1CCOCCO (stereo unspecified) | 19.6% (inactive)
CC(Nc1nc(-c2ccc(Cl)cc2)cs1)c1nc2cc(Cl)c(N3CCCCC3)cc2n1CCOCCO (stereo unspecified) | 44.5% (inactive)
COc1ccc(-c2csc(NC(C)c3nc4cc(Cl)c(Cl)cc4n3CCCO)n2)cc1 (stereo unspecified) | 5.27% (inactive)
Cc1ccc(NC(=O)c2cc(NC(=O)C3CC=CCC3C(=O)O)ccc2N2CCOCC2)cc1Cl (stereo unspecified) | -6.7% (inactive)
O=C(Nc1nc2ccccc2n1CCN1CCCC1)c1ccc(Cl)cc1 | 58.7% (inactive)
CCN(CC)CCn1c(NC(=O)c2ccc(Cl)cc2)nc2ccccc21 | 57.6% (inactive)

SMILES | inhibition
Cn1c(NC(=O)c2cccc(Cn3cc(Cl)cn3)c2)nc2ccccc21 | 84.7% (inactive)
CN(C)CCn1c(NC(=O)c2ccc(Cl)cc2)nc2ccccc21 | 65.2% (inactive)
CCn1c(NC(C)=O)nc2ccccc21 | 2.94% (inactive)
CC(C)NC(=O)c1cccc(Cn2cc(Cl)cn2)c1 | -2.76% (inactive)
CC(=O)Nc1nc2ccccc2n1CCN1CCOCC1 | -6.15% (inactive)
CCn1c(CNC(=O)c2ccccc2)nc2ccccc21 | -6.06% (inactive)
Cc1c(C(=O)N/N=C/c2ccc(N3CCOCC3)cc2)nc2ccccn12 | 3.49% (inactive)
CC(c1ccccc1)c1nnc(NC(=O)c2ccc3c(c2)OCO3)s1 (stereo unspecified) | 6.54% (inactive)
O=C(OCCN1C(=O)c2ccccc2C1=O)C1CCN(S(=O)(=O)c2cccs2)CC1 | -5.04% (inactive)
CCCCNC(=O)N1CCN(C/C=C/c2ccccc2)CC1 | 5.68% (inactive)
O=C(c1ccc(C(F)(F)F)cc1)N1CCCCC1 | -0.08% (inactive)
Fc1cccc(NC(=S)NCc2cccnc2)c1 | 21.1% (inactive)
O=c1c2cc(-c3ccccc3)sc2nc2n1N=C(c1ccccc1)CS2 | 10.6% (inactive)
CCCCN(CCCC)Cc1cc2ccccc2c2c1COC2 | 4.07% (inactive)
CCCn1c(Nc2nc3ccccc3n2C)nc2ccccc21 | 2.56% (inactive)
CCn1c(CCCNC(=O)c2cccs2)nc2ccccc21 | -2.25% (inactive)
CCn1c(C(C)NC(=O)c2cccs2)nc2ccccc21 (stereo unspecified) | 2.83% (inactive)
CCCn1c(Nc2ccccc2C)nc2ccccc21 | -8.39% (inactive)
CCCn1c(NC(=S)Nc2ccccc2)nc2ccccc21 | 7.73% (inactive)
CCCn1c(NCCO)nc2ccccc21 | -2.95% (inactive)
CCCn1c(C(C)NC(=O)c2ccccc2)nc2ccccc21 (stereo unspecified) | 0.32% (inactive)
CCCn1c(CNC(=O)c2ccccc2)nc2ccccc21 | -0.92% (inactive)
